Measurements: the supplement of paper PMC11732987, “Enantioselective OTUD7B fragment discovery through chemoproteomics screening and high-throughput optimisation” (Communications Chemistry, 2025)

Columns and labels:
Test in all cases: log2 ratio of Biotin-Ahx-Ub-VS probe labelling (fragment/DMSO); higher = less target engagement (more negative = stronger competition), active = hit call of the paper (q ≤ 0.05, log2 ratio ≤ -1)
Settings in all cases: compound concentration: 200 uM; treatment time: 3 h
[1] = biological target: T1, USP42 (UniProt Q9H9J4)
T1 sequence (whole entry): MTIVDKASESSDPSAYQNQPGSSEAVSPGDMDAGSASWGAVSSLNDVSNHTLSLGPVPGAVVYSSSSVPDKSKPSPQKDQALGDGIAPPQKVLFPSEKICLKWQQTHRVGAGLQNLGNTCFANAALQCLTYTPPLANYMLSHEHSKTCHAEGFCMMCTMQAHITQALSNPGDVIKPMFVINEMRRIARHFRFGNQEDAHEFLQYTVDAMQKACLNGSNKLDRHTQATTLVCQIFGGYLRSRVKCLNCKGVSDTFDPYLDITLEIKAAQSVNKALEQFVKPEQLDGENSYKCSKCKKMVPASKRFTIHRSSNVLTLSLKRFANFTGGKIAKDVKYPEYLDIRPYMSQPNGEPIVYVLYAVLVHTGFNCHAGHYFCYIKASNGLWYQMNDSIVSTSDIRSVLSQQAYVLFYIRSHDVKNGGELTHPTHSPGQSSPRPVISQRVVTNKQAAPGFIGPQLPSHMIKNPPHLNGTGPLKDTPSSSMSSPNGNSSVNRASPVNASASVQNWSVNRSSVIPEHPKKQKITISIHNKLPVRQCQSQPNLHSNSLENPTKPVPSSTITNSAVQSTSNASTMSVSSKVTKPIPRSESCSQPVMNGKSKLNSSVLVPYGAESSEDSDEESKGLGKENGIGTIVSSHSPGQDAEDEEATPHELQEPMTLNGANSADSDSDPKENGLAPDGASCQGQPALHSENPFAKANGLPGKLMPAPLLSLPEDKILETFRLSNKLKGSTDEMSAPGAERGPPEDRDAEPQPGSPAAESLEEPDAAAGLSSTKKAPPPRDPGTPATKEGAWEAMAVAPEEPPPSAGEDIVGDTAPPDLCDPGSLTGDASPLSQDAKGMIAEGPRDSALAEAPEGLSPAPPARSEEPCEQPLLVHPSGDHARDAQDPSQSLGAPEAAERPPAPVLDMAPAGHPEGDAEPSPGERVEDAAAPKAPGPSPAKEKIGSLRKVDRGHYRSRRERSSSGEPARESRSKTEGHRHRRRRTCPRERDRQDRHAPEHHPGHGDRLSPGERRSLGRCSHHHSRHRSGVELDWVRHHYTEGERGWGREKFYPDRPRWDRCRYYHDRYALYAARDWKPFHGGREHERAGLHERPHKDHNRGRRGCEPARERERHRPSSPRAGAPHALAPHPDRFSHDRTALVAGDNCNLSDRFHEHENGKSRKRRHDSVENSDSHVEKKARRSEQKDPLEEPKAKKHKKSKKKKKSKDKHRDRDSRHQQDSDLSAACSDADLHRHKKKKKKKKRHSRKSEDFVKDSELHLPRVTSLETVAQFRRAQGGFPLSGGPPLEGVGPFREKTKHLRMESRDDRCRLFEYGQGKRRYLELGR
Summary of the method: (§1)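 HEK293T lysate in Tris/CHAPS/IGEPAL buffer with protease inhibitors (495 µg per sample) was given fragment at 200 µM or vehicle for 3 h, in triplicate. It then received Biotin-Ahx-Ub-VS at 0.5 µM final for 1 h. Labelled DUBs were NeutrAvidin-enriched, digested with LysC and trypsin, and run by diaPASEF LC-MS/MS. Values are average log2 fragment/vehicle ratios by unpaired t-test on global-median-normalised Spectronaut quantities of proteins with ≥2 unique peptides.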

[2] = biological target: USP46 (UniProt P62068)
Summary of the method: as §1

[3] = biological target: T2, USP47 (UniProt Q96K76)
T2 sequence (whole entry): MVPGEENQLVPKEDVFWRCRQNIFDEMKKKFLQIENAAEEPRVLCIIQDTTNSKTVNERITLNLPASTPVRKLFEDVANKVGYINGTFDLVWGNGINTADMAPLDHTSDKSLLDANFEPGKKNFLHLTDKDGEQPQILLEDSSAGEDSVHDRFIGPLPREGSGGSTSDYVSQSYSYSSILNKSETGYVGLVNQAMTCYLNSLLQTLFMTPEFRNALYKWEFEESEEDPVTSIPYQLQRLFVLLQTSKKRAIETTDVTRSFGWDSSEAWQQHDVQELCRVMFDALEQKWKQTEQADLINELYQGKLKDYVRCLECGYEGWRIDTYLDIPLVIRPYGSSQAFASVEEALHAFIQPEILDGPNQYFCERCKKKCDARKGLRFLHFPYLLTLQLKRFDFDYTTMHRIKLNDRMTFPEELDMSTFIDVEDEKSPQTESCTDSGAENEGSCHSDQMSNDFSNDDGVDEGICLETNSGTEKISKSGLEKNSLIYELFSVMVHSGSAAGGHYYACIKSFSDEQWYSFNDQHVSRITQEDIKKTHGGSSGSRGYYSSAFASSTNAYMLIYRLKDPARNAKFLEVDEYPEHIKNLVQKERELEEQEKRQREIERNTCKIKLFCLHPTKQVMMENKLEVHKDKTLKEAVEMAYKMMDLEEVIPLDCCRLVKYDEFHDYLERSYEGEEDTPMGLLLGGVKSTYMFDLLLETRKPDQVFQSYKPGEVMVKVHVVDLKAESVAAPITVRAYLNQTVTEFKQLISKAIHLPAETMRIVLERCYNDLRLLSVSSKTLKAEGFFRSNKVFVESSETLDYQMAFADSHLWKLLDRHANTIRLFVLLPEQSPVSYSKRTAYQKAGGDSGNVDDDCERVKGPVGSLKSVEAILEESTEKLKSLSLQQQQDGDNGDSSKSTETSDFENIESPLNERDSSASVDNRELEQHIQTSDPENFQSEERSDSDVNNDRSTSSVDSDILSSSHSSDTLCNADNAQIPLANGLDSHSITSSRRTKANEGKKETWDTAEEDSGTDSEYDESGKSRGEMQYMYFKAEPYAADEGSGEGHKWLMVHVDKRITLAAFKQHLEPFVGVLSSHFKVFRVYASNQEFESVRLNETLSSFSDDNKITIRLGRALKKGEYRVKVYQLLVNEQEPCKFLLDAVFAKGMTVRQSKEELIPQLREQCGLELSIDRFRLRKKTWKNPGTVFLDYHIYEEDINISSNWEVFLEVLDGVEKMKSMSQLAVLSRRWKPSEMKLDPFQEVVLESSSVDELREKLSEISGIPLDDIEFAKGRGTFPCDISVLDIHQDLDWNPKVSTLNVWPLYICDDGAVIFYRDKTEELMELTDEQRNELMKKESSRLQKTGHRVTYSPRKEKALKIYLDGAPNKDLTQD
Summary of the method: as §1

[4] = biological target: T3, USP48 (UniProt Q86UV5)
T3 sequence (whole entry): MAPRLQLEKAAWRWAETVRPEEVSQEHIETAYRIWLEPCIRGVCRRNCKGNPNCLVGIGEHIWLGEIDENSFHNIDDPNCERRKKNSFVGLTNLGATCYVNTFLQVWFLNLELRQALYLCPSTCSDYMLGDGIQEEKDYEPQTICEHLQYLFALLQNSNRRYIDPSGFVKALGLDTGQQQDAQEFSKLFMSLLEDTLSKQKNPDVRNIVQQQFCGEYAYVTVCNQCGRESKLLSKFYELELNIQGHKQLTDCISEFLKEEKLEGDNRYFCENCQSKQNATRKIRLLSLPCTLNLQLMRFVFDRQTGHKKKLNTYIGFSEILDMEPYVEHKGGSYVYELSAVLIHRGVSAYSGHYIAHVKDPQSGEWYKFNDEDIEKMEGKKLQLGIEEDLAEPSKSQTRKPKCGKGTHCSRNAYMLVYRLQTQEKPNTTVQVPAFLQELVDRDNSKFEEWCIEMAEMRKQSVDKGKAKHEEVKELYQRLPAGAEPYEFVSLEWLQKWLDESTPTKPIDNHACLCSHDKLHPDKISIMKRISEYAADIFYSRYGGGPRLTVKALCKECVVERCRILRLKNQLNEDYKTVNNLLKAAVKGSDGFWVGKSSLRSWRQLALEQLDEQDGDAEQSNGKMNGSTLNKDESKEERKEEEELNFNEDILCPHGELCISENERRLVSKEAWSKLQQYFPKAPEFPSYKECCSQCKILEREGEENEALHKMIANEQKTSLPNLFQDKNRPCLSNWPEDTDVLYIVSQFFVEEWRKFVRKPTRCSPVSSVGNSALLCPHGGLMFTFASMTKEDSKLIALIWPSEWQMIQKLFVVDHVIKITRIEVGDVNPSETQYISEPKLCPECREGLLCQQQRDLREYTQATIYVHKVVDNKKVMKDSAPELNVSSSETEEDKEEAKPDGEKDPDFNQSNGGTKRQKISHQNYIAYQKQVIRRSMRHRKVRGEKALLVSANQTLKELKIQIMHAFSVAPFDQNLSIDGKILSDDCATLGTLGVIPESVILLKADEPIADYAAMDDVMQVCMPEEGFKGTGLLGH
Summary of the method: as §1

[5] = biological target: T4, USP5 (UniProt P45974)
T4 sequence (whole entry): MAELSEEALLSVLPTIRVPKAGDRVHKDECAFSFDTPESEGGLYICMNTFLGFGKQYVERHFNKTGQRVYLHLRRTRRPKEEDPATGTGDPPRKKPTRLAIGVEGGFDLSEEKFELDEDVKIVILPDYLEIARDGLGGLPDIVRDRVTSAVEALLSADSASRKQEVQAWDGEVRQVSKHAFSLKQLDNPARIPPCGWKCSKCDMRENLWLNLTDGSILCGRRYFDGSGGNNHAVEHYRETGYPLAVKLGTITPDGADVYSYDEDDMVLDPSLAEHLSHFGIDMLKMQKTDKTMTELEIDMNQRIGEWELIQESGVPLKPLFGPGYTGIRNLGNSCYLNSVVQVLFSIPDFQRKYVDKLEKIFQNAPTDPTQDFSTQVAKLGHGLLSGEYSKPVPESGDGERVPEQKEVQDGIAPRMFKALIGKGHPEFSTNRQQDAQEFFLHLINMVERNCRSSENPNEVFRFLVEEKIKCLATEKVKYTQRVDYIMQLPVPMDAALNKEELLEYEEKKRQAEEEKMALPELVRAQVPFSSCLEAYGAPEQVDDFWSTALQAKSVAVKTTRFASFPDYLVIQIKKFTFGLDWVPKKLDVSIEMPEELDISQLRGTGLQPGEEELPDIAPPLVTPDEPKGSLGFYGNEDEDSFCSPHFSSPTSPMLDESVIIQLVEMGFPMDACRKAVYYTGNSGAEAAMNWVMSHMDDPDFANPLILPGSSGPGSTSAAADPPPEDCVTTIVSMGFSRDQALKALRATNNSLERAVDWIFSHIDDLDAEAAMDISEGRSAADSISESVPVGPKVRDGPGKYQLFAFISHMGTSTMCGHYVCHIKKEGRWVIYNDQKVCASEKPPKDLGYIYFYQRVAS
Summary of the method: as §1

[6] = biological target: USP54 (UniProt Q70EL1)
Summary of the method: as §1

[7] = biological target: USP7 (UniProt Q93009)
Summary of the method: as §1

[8] = biological target: T5, USP8 (UniProt P40818)
T5 sequence (whole entry): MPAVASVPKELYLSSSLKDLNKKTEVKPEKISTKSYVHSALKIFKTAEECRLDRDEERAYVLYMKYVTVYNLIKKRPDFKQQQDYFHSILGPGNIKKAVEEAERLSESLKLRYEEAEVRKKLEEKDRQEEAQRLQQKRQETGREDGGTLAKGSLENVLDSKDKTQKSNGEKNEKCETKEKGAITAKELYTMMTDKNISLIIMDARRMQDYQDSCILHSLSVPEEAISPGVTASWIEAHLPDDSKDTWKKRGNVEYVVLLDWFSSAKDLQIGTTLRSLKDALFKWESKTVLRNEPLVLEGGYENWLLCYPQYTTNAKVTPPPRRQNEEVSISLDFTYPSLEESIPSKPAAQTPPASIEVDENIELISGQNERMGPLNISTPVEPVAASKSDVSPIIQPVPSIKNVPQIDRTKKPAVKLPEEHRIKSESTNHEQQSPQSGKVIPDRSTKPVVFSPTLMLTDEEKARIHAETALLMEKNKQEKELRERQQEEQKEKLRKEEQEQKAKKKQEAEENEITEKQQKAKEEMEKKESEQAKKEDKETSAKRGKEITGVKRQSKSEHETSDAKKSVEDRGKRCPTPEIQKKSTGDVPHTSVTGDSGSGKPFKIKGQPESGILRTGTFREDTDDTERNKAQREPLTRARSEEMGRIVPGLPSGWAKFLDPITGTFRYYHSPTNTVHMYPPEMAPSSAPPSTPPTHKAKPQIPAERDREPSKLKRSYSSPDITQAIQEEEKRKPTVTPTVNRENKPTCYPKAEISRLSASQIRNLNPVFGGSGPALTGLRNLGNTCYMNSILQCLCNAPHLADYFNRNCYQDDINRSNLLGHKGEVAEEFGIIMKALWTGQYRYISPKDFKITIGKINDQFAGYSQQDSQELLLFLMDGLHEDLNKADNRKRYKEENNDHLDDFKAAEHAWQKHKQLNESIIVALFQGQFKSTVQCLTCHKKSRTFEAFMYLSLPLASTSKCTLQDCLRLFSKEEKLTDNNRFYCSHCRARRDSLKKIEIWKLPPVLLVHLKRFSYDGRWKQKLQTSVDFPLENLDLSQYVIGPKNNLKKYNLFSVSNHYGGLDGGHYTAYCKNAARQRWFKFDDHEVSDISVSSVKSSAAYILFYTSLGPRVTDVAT
Summary of the method: as §1

[9] = biological target: USP9X (UniProt Q93008)
Summary of the method: as §1

[10] = biological target: UniProt O00487
Summary of the method: as §1

Measured: log2 ratio of Biotin-Ahx-Ub-VS probe labelling

Sequence of UniProt O00487 (O00487 whole entry): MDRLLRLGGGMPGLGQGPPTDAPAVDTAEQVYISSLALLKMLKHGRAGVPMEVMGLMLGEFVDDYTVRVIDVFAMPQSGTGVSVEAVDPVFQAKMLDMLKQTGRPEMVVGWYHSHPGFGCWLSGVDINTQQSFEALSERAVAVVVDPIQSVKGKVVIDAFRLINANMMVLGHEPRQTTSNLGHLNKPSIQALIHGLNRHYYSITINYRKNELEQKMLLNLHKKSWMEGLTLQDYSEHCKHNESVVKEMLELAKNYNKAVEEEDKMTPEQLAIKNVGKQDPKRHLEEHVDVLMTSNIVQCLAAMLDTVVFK
Sequence of USP46 (P62068 whole entry): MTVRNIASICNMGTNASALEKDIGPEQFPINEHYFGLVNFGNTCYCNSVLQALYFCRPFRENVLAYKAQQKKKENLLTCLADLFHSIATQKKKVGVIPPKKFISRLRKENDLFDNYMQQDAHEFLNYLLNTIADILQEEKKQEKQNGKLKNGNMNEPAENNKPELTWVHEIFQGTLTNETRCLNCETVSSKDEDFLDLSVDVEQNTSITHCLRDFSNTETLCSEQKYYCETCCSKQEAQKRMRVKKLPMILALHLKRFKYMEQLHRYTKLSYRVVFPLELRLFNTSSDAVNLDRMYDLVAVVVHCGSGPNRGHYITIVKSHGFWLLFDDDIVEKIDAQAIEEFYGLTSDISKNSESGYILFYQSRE
Sequence of USP7 (Q93009 whole entry, looked up): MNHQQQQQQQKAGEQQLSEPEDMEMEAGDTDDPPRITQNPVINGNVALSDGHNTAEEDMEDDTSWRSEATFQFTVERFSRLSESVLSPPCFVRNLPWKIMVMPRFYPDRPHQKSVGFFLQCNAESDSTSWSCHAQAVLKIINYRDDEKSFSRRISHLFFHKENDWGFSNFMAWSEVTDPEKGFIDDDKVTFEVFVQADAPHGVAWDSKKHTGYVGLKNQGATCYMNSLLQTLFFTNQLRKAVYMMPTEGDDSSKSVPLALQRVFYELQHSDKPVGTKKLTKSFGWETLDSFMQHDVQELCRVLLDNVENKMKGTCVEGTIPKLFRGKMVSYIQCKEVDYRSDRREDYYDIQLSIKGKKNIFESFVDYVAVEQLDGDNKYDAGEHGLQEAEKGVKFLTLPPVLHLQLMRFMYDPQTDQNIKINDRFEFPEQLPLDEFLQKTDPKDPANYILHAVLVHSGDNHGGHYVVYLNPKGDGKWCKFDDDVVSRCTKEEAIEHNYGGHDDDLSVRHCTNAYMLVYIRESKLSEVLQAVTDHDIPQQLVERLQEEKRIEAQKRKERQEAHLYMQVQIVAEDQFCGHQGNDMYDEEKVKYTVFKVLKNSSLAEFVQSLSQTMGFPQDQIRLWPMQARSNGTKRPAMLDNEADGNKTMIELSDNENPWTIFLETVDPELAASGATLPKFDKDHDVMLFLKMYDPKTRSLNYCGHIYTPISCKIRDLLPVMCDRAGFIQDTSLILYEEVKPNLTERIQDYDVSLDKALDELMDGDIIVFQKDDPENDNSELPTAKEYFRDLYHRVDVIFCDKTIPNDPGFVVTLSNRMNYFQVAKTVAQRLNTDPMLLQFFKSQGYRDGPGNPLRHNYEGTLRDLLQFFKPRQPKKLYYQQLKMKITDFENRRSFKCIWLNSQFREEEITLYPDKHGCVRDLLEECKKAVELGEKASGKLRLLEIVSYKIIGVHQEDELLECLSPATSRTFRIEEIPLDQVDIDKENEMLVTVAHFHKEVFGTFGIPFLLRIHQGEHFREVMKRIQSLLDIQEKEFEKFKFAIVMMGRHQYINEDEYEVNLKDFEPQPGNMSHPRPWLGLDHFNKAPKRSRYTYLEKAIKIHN
Sequence of USP54 (Q70EL1 whole entry): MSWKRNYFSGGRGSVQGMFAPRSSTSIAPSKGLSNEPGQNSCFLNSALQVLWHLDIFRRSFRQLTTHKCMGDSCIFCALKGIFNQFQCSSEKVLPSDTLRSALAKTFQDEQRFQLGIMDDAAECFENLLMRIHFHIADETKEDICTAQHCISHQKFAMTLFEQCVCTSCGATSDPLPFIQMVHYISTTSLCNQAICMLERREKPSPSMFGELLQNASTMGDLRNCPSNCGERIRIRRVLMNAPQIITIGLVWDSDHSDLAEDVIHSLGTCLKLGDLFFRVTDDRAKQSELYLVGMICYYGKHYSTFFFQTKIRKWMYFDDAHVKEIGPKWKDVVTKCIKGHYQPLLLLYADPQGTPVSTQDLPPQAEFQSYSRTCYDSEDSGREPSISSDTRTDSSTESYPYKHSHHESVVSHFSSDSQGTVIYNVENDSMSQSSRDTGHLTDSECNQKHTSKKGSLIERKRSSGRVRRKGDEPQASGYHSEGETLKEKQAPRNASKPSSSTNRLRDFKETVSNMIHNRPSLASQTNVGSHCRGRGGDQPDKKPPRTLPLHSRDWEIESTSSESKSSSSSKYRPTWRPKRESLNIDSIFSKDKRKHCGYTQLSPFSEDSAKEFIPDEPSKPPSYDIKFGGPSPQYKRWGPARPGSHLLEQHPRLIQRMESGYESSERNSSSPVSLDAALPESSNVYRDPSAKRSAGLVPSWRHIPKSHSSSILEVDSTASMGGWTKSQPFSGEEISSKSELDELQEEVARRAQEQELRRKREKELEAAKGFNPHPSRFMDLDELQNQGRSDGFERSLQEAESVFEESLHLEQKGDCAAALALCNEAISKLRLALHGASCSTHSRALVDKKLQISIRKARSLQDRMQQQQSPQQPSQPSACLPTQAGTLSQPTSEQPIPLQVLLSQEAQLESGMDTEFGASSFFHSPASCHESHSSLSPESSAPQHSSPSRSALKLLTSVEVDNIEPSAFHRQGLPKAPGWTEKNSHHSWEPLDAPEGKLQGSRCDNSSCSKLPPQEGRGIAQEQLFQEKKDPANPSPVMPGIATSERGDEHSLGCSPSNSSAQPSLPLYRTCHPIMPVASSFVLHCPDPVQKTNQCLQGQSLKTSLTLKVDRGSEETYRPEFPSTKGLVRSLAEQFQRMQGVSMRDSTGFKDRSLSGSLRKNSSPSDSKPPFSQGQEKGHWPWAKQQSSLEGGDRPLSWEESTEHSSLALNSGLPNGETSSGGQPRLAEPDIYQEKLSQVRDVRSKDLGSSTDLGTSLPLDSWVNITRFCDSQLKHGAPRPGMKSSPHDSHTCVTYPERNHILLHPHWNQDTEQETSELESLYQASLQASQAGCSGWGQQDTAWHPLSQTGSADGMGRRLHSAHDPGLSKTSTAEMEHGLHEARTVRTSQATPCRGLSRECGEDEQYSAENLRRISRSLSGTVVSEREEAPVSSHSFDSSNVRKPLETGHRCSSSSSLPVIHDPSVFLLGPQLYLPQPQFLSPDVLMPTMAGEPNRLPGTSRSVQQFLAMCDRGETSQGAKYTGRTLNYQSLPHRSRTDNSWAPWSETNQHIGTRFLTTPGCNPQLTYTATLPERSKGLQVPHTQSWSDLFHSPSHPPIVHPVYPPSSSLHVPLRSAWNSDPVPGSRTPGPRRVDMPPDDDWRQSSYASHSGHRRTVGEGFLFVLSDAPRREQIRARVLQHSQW

Cl.O=C(CCl)N[C@H]1C[C@@H](n2cccn2)C1
inactive: [1] 0.0882 | [2] -0.00232 | [3] 0.175 | [4] 0.0582 | [5] -0.126 | [6] -0.186 | [7] -0.218 | [8] 0.27 | [9] -0.0582 | [10] 0.0109
